We go through 39 molecules from ChEMBL document CHEMBL4513146, “CO-ADD screening of Karazin Kharkiv National University (Ukraine) compounds”.

Molecules are shown by their SMILES. Potency and affinity values are given separately.

In this assay the test system is Klebsiella pneumoniae. Particulars: Concentration 32 ug.mL-1;; ASSAY_TEST Inhibition of Bacterial Growth; detection method Absorption (OD600); MEDIA CAMHB; plate type 384well; NBS; CORNING #3640; time 18 hr.
As for `COc1ccc(-c2cc3c4nnc(SCC(=O)Nc5cccc(C#N)c5)n4ccn3n2)cc1`, the Inhibition amounted to 2.25%.

Turning to `COc1ccccc1-n1ccn2c(SCC(=O)Nc3ccc(C)cc3Cl)nnc2c1=O`, the Inhibition is given as 5.82%.

Take `O=S(=O)(c1ccc2nncn2c1)N(Cc1cccc(F)c1)c1ccc(F)c(F)c1`: the Inhibition is 13.11%.

Turning to `Cc1ccc(NC(=O)CSc2nc3ccccc3n3c(C(C)C)nnc23)c(Cl)c1`, the Inhibition is listed as 0.92%.

Turning to `Cc1nnc2c(=O)n(CC(=O)Nc3ccc(F)cc3)c3ccccc3n12`, the Inhibition is listed as 10.46%.

`Cc1nnc2c(=O)n(CC(=O)Nc3ccccc3Br)c3ccccc3n12`: the Inhibition came out at 8.13%.

For `Cc1nnc2ccc(S(=O)(=O)N(Cc3cccc(F)c3)c3ccc(F)cc3)cn12`, the Inhibition was found to be 4.75%.

Regarding `COc1ccc(-c2cc3c4nnc(SCC(=O)N(C)c5ccccc5)n4ccn3n2)cc1`, the Inhibition stood at 5.6%.

Consider `COc1cccc(Sc2nc3ccccc3n3c(=O)n(CC(=O)N4CCCc5ccccc54)nc23)c1`, for which the Inhibition is on record as 2.78%.

Consider `CCc1ccc(NC(=O)Cn2nc3c(Oc4cccc(OC)c4)nccn3c2=O)cc1`, for which the Inhibition is -4.18%.

In the case of `CCOc1ccc(-n2ccn3c(SCC(=O)c4ccc(F)cc4)nnc3c2=O)cc1`, the Inhibition is given as 1.88%.

As to `CCc1nnc2c(=O)n(CC(=O)Nc3ccc4c(c3)OCCO4)c3ccccc3n12`, the Inhibition turned out to be 1.64%.

Turning to `CCCCOc1ccc(-c2cc3c4nnc(SCC(=O)N(CC)c5ccccc5)n4ccn3n2)cc1`, the Inhibition stood at 16.4%.

`O=S(=O)(c1ccc2nncn2c1)N(Cc1cc(F)cc(F)c1)c1ccc(F)c(F)c1`: the Inhibition came out at 12.12%.

Take `O=C(Cn1nc2ccc(-c3ccc(Cl)cc3)nn2c1=O)N1CCN(c2ccc(F)cc2)CC1`: the Inhibition was -0.53%.

Take `Cc1ccc(NC(=O)Cn2nc3c(SC4CCCCC4)nccn3c2=O)cc1`: the Inhibition is given as 5.75%.

Turning to `O=C(Cn1nc2c(N3CCOCC3)nccn2c1=O)Nc1ccc2c(c1)OCO2`, the Inhibition amounted to 20.48%.

For the molecule `COc1cccc(-n2ccn3c(SCC(=O)Nc4ccc(F)cc4F)nnc3c2=O)c1`, the Inhibition is 3.3%.

For `Cc1cc(C)c(NC(=O)Cn2nc3c(Sc4ccccc4)nccn3c2=O)c(C)c1`, the Inhibition is on record as -3.36%.

Regarding `Cc1oc(-c2ccccc2)nc1CSc1nc2ccccc2n2c(C)nnc12`, the Inhibition was found to be 7.15%.

With `COc1cccc(CN(c2cccc(C)c2)S(=O)(=O)c2ccc3nnc(C)n3c2)c1`, the Inhibition was found to be 4.27%.

As to `Cc1ccc(NC(=O)CSc2nnc3c(=O)n(-c4ccc(C)c(C)c4)ccn23)c(Cl)c1`, the Inhibition came out at 12.06%.

`COc1cccc(-n2ccn3c(SCC(=O)c4ccc(C)cc4)nnc3c2=O)c1`: the Inhibition was 10.94%.

As to `O=C(Cn1nc2c3sc(N4CCCC4)nc3ncn2c1=O)Nc1ccc(F)c(Cl)c1`, the Inhibition came to 20.21%.

As for `Cc1ccc(-c2ccc3nn(Cc4ccc(N5CCCC5=O)cc4)c(=O)n3n2)cc1`, the Inhibition was determined as 8.04%.

Turning to `O=C(Cn1nc2c(SC3CCCCC3)nccn2c1=O)Nc1ccc(Br)cc1`, the Inhibition was 6.54%.

In the case of `Cc1cccc(C)c1NC(=O)CSc1nc2ccccc2n2c(C)nnc12`, the Inhibition worked out at 9.22%.

As to `O=C(Cn1nc2c3cc(-c4ccc(F)cc4)nn3ccn2c1=O)N1CCN(c2ccccc2F)CC1`, the Inhibition turned out to be 8.2%.

Take `COc1ccc(NC(=O)Cn2nc3c(N4CCOCC4)nccn3c2=O)cc1Cl`: the Inhibition is listed as -0.16%.

Take `Cc1ccc(-n2ccn3c(=O)n(Cc4ccc(F)cc4)nc3c2=O)cc1C`: the Inhibition was found to be 10.23%.

As to `COc1cccc(-n2ccn3c(SCC(=O)NCc4ccco4)nnc3c2=O)c1`, the Inhibition turned out to be 16.06%.

As to `Cc1cc(C)c(NC(=O)Cn2nc3ccc(SCc4ccc(Cl)cc4)nn3c2=O)c(C)c1`, the Inhibition was found to be 3.59%.

For `COc1ccc(-n2ccn3c(-c4cccc([N+](=O)[O-])c4)nnc3c2=O)cc1`, the Inhibition is given as 3.7%.

Take `Cc1ccc(Oc2nccn3c(=O)n(CC(=O)Nc4ccccc4Br)nc23)cc1`: the Inhibition amounted to 15.36%.

As for `Cc1ccc(NC(=O)Cn2nc3ccc(SC(C)C)nn3c2=O)c(Cl)c1`, the Inhibition stood at 9.56%.

As for `COc1ccccc1N1CCN(C(=O)Cn2nc3ccc(-c4ccc(Cl)cc4)nn3c2=O)CC1`, the Inhibition was found to be 12.66%.

Turning to `Cc1cccc(NC(=O)Cn2nc3c(Sc4ccccc4)nccn3c2=O)c1`, the Inhibition was -4.33%.

Regarding `COc1ccccc1N1CCN(C(=O)Cn2nc3c(Oc4ccc(C)cc4)nccn3c2=O)CC1`, the Inhibition turned out to be 13.94%.

`O=C(CSc1nnc2c(=O)n(-c3ccccc3)ccn12)NCc1ccc(Cl)cc1`: the Inhibition was determined as 5.95%.
